Measured values published in the supplement of paper PMC6555819.

Test system: RARg homodimer (NR concentration 270 nM)
Experiment: PBM binding z-score (relative to random genomic background probes); higher = stronger binding; sequences stand for … in GC…GCGATTGACAGCGTAGAATGAAGG
Summary of the method: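 Binding z-scores take random background probes as their reference. They come from custom Agilent 4×180K protein-binding microarrays incubated 1 h with ligand-free nuclear receptor dimers, with antibodies against each partner (one per run) detecting binding. Scanned fluorescence was regression-normalized.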

Point of comparison: TCTATTAGTTGATTAGGGCTACCGAAACAGCGGA, PBM binding z-score 0.15. Against it:
- CATACAGGGTCAGCTAGGCCAGAGTGGGGACGGC — higher, 4.75
- CGTCCAAGGTCAAATGTCAGTGAAGAGATGACGG — higher, 7.15
- ATATGTAGGTTACATCCGGCTCATTCAGGCTATG — higher, 1.15
- CCTTACGGGTCAAGGTTAGAGCACGGGTGGTACG — higher, 4.65
- AGAATGAGGTTATTCAGATCAGGGAATTGCGGTC — higher, 1.13
- AGAACGAGGGCAATGAGATGATAGCACGGGTGGC — higher, 1.72
- CATAGAGGGTCAGCTAGGCCAGAGTAGGGACGGC — higher, 4.33
- CCTATTAGTTGACCATAAAGGCAACCGAAGCTCG — higher, 0.504
- TGAATGAGGTTAAAGATCAGGCAACGTGGCGTCG — higher, 1.16
- CGCCCAAGGTCAAGGTCAGTGAAAGAGACTCGAA — higher, 7.08
- GCTAGCAGGTCATTTGGGTCACTCAATGACGGGC — higher, 4.38
- ATCTCTAGGTAAAGATAGGTCAGTGAATGCAAAT — higher, 1.85
- CCAGACAGGTGCAAGGTAACTCAGTCTGGTACGC — lower, -0.108
- AGTCAAAGTTCAGGACCAGGTAACGTAAAGCACG — higher, 4.51
- GCAGACAGGTGAAACGCAGGTACCTCAGGGTGGC — lower, 0.145
- CATCCAGGGTCAGCTAGGCCAGAGTAGGGACGGC — higher, 4.96
- TGAATGTGGTTAAAGATCAGGGAACGTGGCGTCG — lower, -0.196
- TCTAGTTGGTCACGGAGGCCACACACGACGGGTA — higher, 2.06
- TTACCATGGTGAAAGGTCGTTGATGCACGCCTTG — higher, 1.04
- TCTAATTGGTCAAAGGTCACACACTCGAAATGCG — higher, 6.41
- GCGACTGGGGCATAGCAGGTTACCATAAGGTTGG — higher, 0.629
- CCTAGCAGGCCAATCTTGGTCACTCAAGGCTTGA — lower, 0.118
- TCATATACGTAAACAGGTGAAAGTCCGTAAGTTA — higher, 0.405
- CCTACTGGCCCATTCAGAGGTCATTGATCATATG — higher, 2.56
- ATCTCTAGGTAACAAGTTCAGTTAAAGAGAGGAC — higher, 1.45
- GCTAGCAGGCCCTTTGGGTCACTCAATGACGGGC — higher, 0.718
- ACTAGCAGGCCAAGTTTGGGTCACTCAAACAAAG — higher, 1.72
- ACAGACAGGTGATGAAGGAAACTCAGGCTATCAT — higher, 0.36
- ATCTCTAGGTACCAAGTTCAGTGAAAGAGAGGAC — higher, 0.865
- GCGACTGGGGCATCAGCAGGTCACCATAACTTAA — higher, 2.47
- ACTAGTTGGTCAGCAGAGGTCACACACAATTCGG — higher, 5.13
- ATTGAAAGGTCGAAGGTGAGTATACCCACCCGAA — higher, 3.76
- TCTAGCAGGCCAGAGGGTCACGCAAGAGGTACGG — higher, 3.41
- TCTAGTTGGTCAAAGGTCGCACACTCGAAATGCG — higher, 2.91
- GCTGCTAGGTCAACTGATGGTCAGCTCAAGCTCG — higher, 5.38
- CGCCAAAGTTCAACTAAGGTAACGTAAAGCACGC — higher, 6.48
- TCAGACAGGTGAAGTTAACTCAGGTACGCAGTCG — higher, 0.629
- ATATGTAGGTTAAGGGTCATACAGGTTGGTTCGC — higher, 3.57
